# Screening results (PubChem)
# Hits are enriched below; roughly 19% of the tested compounds scored in any of these assays.
# DT40 TDP1 CPT: growth inhibition of DT40 Tdp1-/-;hTDP1 cells with camptothecin (screen for TDP1 inhibitors); Potency, µM (series often up to 46.2 µM), most hits filed as inhibitors; chicken DT40 Tdp1-/-;hTDP1 cells + 20 nM CPT, ATP luminescence, 48 h; 420,000 tested, 12% active; AID 686979; further: nearly all actives have a fitted effect of over 55% in size
#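 Chicken DT40 Tdp1-/- cells complemented with human TDP1, 400 cells/well, exposed to compounds plus 20 nM camptothecin for at least 48 h at 37 C; viability read as ATP content by CellTiter-Glo luminescence.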
# IL1B secr inh: inhibitors of inflammasome signaling (IL-1 beta secretion); THP-1 LPS/ATP IL-1B secretion, AlphaLISA, 16 h; active compounds read low; activity change, % at 57.5 µM; 360,000 tested, 4.7% active; AID 743279; in the data active means activity change below about -50%; inconclusive means mostly about -30% to -49%
#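 THP-1 cells pretreated 1 hr with compounds (up to 57.5 uM final), then stimulated with LPS (250 ng/mL final) plus ATP (1.25 mM final); secreted IL-1B measured by AlphaLISA after 16 hr, decreased signal indicating inhibition.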
# DT40 TDP1 no CPT: qHTS for Inhibitors of human tyrosyl-DNA phosphodiesterase 1 (TDP1): qHTS in cells in absence of CPT; DT40 Tdp1-/- hTDP1 cells, no CPT, ATP luminescence, 48 h; Potency, µM (top dose mostly 46.2 µM), usual class: inhibitors; 420,000 tested, 15% active; further: nearly all actives have a fitted effect of over 55% in size
#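 Compound effects on proliferation are scored in DT40 Tdp1-/-;hTDP1 cells in the absence of CPT. ATP levels (CellTiter-Glo luminescence) are recorded after a ≥48 hr, 37 °C incubation.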
# HT1080 IDH1KD tx: HT-1080 IDH1 knockdown cell toxicity (counter line); HT-1080 IDH1 knockdown viability, ATP luminescence, 48 h; Potency, µM (titrated, usually from 46.1 µM), most hits filed as cytotoxic; 360,000 tested, 2% active
#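 In this qHTS, HT-1080 cells depleted of IDH1 are exposed for 48 h at 37 °C to compound titrations. Toxicity is scored from CellTiter-Glo luminescence, with DMSO as full viability and medium alone as none.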
# HT1080NT lethal: kills 2HG-producing HT-1080-NT fibrosarcoma cells | HT-1080-NT fibrosarcoma viability, CellTiter-Glo ATP luminescence, 48 h | Potency, µM (titrated, usually from 46.1 µM), usual class: cytotoxic | 360,000 tested, 1.6% active | AID 686970;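 further: NT is the 2HG producing partner of a matched IDH1 knockdown line; nearly all actives have a fitted effect of over 55% in size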
#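 Viability of the 2HG-overproducing fibrosarcoma line after 48 hours of compound exposure at 37 degrees C was determined by luminescence with CellTiter-Glo, and concentration-effect curves were then fitted and categorized.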
# uPA surface inh: blocks generation of uPA at the cell surface; Potency, µM (highest dose often 38.3 µM), most hits filed as inhibitors; AID 540303; 330,000 tested, 0.31% active; cell surface uPA generation assay, qHTS; active means well fitted inhibition curve with a large enough effect; inconclusive means small, poorly fitted or top-dose-only effect; inactive means no such curve, though single readings can be large or run the other way; tested in mouse RAW 264.7 cells; further: nearly all actives have a fitted effect of over 55% in size
# A number is an active result; i = inactive; ? = inconclusive; nt = not tested or not shown; ! = not confirmed by another sample; [ ] = another dose, or the depositor's remark. Unless noted, the call rests on the fitted dose curve; in most records, active means well fitted curve in the direction sought with a large enough effect; inconclusive means small, poorly fitted or top-dose-only effect, or another doubt; inactive means no such curve, though single readings can be large; an effect the other way counts as inactive or inconclusive.
SMILES,DT40 TDP1 CPT,IL1B secr inh,DT40 TDP1 no CPT,HT1080 IDH1KD tx,HT1080NT lethal,uPA surface inh
CN(Cc1ccccc1)C(=O)CN(c1ccccc1Cl)S(C)(=O)=O,i,i,i,i,i,i
COc1cc(OC)c(OC)cc1/C=C/c1nc2ccccc2o1,?,nt,13µM,nt,nt,nt
COC(=O)c1ccc(C23CC4(C2)[C@H](CN(Cc2cccnc2)[C@@H]4c2ccccc2)C3c2ccc(C(F)(F)F)cc2)cc1 (some centres not stated),23µM,i,13µM,i,?,i
O=[N+]([O-])c1ccc2oc(C(O)c3cccc(Cl)c3)cc2c1 (configuration not stated),?,-93.2,11.6µM,i,i,i
COc1ccccc1Cc1nc2ccccc2nc1SCC(=O)Nc1ccc2c(c1)OCO2,i,nt,i,nt,nt,nt
O=C(Cn1c(C(=O)N2CCc3ccccc3C2)cc2sccc21)c1ccccc1,29.1µM,?,?,i,?,nt
Cc1ccccc1NC(=O)c1ccc(Nc2c([N+](=O)[O-])cc([N+](=O)[O-])c3ccccc23)cc1,?,i,23µM,i,i,i
O=C(CSc1nc2ccccc2s1)CSc1nc2ccccc2s1,i,i,i,i[9.24 µM],?,i
CCOC(=O)C1CCN(C(=O)c2ccc3c(c2)sc2nc(-c4ccc(OCC)cc4)cn23)CC1,7.3µM,nt,6.5µM,nt,nt,nt
CC(=O)c1cc(-c2ccc(F)cc2)n(CC(=O)NCc2ccc(C)cc2)c1C,16µM,nt,8.2µM,nt,nt,nt
Cc1cccc(-c2noc(CN(C3CCCCC3)S(=O)(=O)c3ccc(F)cc3)n2)c1,21µM,nt,15µM,nt,nt,nt
CS/C(Nc1cc(Cl)ccc1Cl)=C(/C#N)C(=O)c1ccco1,9.2µM,i,16µM,?,i,i
COc1ccc(N2CC(C(=O)Nc3ccccc3N3CCCC3)CC2=O)c(OC)c1 (configuration not stated),2.9µM,i,4.6µM,23µM,?,?
CCN(CC)c1nc2c(S(=O)(=O)c3cccc(Cl)c3)nnn2c2ccsc12,8.2µM,nt,21µM,nt,nt,nt
O=C1CN(C(=O)COC(=O)CCC(=O)c2ccc(F)cc2)c2ccccc2N1,i,i,i,i,i,i
Cc1nnc(C)n1/N=C/c1cccs1,i,i,i,i,i,i
COc1ccccc1NS(=O)(=O)c1cc(NC(=O)CCc2nc3ccccc3c(=O)[nH]2)ccc1C,?,i,?,i,i,i
O=c1/c(=C/c2ccco2)sc2nc(-c3ccccc3Br)nn12,i,i,i,i,i,i
COc1ccc(-c2nc(-c3cccs3)c(-c3cccs3)[nH]2)cc1OC,?,?,16µM,?,i,i
Cc1cc(=O)n(Cc2ccc(Cl)cc2)c2c1c(C)nn2-c1ccccc1,i,nt,i,nt,nt,nt
CSc1ncccc1C(=O)N1CCCC(N2CCN(c3ccccc3C)CC2)C1 (configuration not stated),16.4µM,i,9.2µM,i,i,nt
O=C(Nc1cc(Cl)ccc1Cl)c1ccco1,i,i,i,i,i,i
O=C(CN1C(=O)C2CCCCN2c2ccc(C(=O)N3CCCC3)cc21)NCc1ccc(F)cc1 (configuration not stated),i,nt,i,nt,nt,nt
O=C(Nc1ccccc1OC(F)F)c1ccc(-n2cncn2)c([N+](=O)[O-])c1,i,i,i,i,i,i
O=C(Nc1ccccc1)N1CCCC2(CCN(C(=O)c3csnn3)CC2)C1,i,nt,i,nt,nt,nt
CC(=O)Nc1ccc(NC(=O)CSc2nc(N)c(NC(=O)c3ccco3)c(=O)[nH]2)cc1,?,i,?,i,i,i
COc1ccc(CN2CC[C@H]3C=CC[C@@H](C(=O)Nc4ccc(Cl)c(C(F)(F)F)c4)[C@H]3C2=O)cc1OC,?,?,11µM,i,i,i
COc1ccc(/C=C/C(=O)c2c(O)cc(C)oc2=O)c(OC)c1,?,i,?,?,i,i
CC(C)(C)c1ccc(S(=O)(=O)n2c(CN3CCOCC3)nc3ccccc32)cc1,21µM,i,?,i,i,i
